Screening results deposited in PubChem BioAssay by Sanford-Burnham Center for Chemical Genomics.
This is a sample that favours compounds with a hit; in the whole collection about 28% have one here.
CYP2C19 inhib: blockers of cytochrome P450 2C19 activity – biochemical, luminescence, ADME assay, primary screen. CYP2C19 Supersomes, luciferin-H EGE luminescence, 30 min. inhibition, % at 5 µM. 96,000 compounds, 21% hits;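 active = CYP2C19 inhibition above a set limit at 5 µM in the primary screen, cut at about 50% in these data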;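 note: plate controls were negative control wells for no effect and 2.5 mM tranylcypromine positive control for full effect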
Target sequence (P33261 whole entry, looked up): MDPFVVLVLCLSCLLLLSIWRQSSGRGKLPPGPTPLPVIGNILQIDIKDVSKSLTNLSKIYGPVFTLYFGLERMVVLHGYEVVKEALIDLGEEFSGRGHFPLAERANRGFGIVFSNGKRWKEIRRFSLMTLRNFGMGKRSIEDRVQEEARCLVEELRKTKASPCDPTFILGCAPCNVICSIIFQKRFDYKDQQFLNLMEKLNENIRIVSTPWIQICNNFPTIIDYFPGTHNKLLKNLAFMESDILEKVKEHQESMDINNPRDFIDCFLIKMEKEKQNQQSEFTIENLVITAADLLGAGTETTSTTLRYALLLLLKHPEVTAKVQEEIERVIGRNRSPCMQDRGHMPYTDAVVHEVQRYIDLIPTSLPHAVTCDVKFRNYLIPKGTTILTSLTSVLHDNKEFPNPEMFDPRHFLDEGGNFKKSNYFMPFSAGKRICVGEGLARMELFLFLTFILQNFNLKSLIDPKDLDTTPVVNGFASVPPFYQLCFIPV
CYP2C9 act: human CYP2C9 activators, primary screen, biochemical, luminescence | activation factor at 5 µM | 96,000 compounds, 1.4% hits | Cytochrome P450 2C9 (Homo sapiens), P11712 | recombinant CYP2C9, luciferin-H conversion; hits give high values; factor 1 = untreated enzyme, 0 = blocked;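 active = activation factor of 2 or more for CYP2C9 at a 5 µM dose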;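 note: 0 = sulfaphenazole-blocked wells and 1 = vehicle-only wells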
Mac1 fbg inh: inhibitors of CD11b/CD18 adhesion to fibrinogen, primary screen, K562 cells, luminescence; ATPlite luminescence; Mn2+ added to activate the integrin; inhibition, % at 10 µM; 93,000 compounds, 0.54% hits; AID 1497, 2009;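 active = primary inhibition of 50% or more at 10 µM, then 40% or more on retest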
CYP2C9 inhib: blockers of cytochrome P450 2C9 activity – biochemical, luminescence, ADME assay, primary screen | 96,000 compounds, 20% hits | CYP2C9 Supersomes, luciferin-H conversion | P11712 | inhibition, % at 5 µM | AID 777, 2007;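 active = blocking of liver enzyme CYP2C9 beyond about 50% at 5 µM, limit read from the data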
CD11b adhes enh: enhancers of CD11b/CD18 adhesion to fibrinogen, primary screen, K562 cells, luminescence; Integrin beta-2 (Homo sapiens) + Integrin alpha-M (Homo sapiens), P05107+P11215; activation, % at 10 µM; ATPlite luminescence; 93,000 compounds, 0.07% hits; AID 1499, 2009;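 active = 10 µM primary screen giving 50% or more activity, confirmed by 40% or more on retest at that dose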
CYP2C19 act: human CYP2C19 activators, primary screen, biochemical, luminescence; 96,000 tested, under 10 active; activation factor at 5 µM; recombinant CYP2C19, luciferin-H EGE luminescence; hits give high values; 0 = fully inhibited enzyme, 1 = untreated enzyme; Cytochrome P450 2C19 (Homo sapiens), P33261;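 active = activation factor of at least 2 at 5 µM in the primary screen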;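 note: 0 = wells with 2.5 mM tranylcypromine and 1 = vehicle-only wells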
An asterisk follows results filed as active; · = no result shown.

SMILES	CYP2C19 inhib	CYP2C9 act	Mac1 fbg inh	CYP2C9 inhib	CD11b adhes enh	CYP2C19 act
NC(=O)C[C@@H]1N[C@]2(C(=O)Nc3ccccc32)[C@@H]2C(=O)N(c3cc(C(F)(F)F)ccc3Cl)C(=O)[C@H]12	24	0.7	-6	25	-5	0.8
CCc1cc2c(=O)nc3n(c2s1)Cc1ccccc1/C3=C(/O)c1ccc(F)cc1	-2	0.9	4	14	0	1
Cc1c(C#N)c(SCC(N)=O)nc2c1CCCC2	21	1.1	-3	-13	2	0.8
O=C(Nc1ccc(CN2CCCCC2)cc1)c1cccc(Br)c1	·	·	1	·	2	·
CCc1ccc(C2CC(=O)N3CN(c4ccccc4)CSC3=C2C#N)cc1 (centres undefined)	22	0.5	6	53*	-3	0.8
CC(C)CNC(=O)c1cc2nc3c(c(C(F)(F)F)n2n1)CCc1ccccc1-3	68*	0.1	-3	88*	-1	0.3
O=C(CSc1nnc(-c2ccco2)o1)N1CCOCC1	-2	1.1	-8	-9	-2	1
Cc1cc(C)n(-c2nnc(C)n2/N=C/c2cc(Br)ccc2OCc2ccccc2)n1	20	0.6	5	37	4	0.8
CCCC(=O)Nc1nc(-c2ccc3c(c2)CCN3S(C)(=O)=O)cs1	32	0.8	·	16	·	0.7
Cc1cc(C)n2nc(SCc3cc(=O)oc4cc(O)ccc34)nc2n1	-14	0.8	1	20	28	1.1
COc1cc2c(cc1NC(=O)CN1CCN(S(=O)(=O)c3ccccc3F)CC1)oc1ccccc12	18	0.7	-36	29	-4	0.8
c1ccc(-n2nnnc2NC2CCCCC2)cc1	20	0.9	34	9	0	0.8
CNc1sc(C(=O)c2ccccc2F)c(N)c1-c1nc2ccccc2s1	89*	0.2	20	84*	-3	0.1
CCCc1cc(N2CCN(C(=O)c3ccco3)CC2)n2c(nc3ccccc32)c1C#N	18	0.2	-7	76*	-2	0.8
O=C(c1cccs1)N(C(=O)c1cccs1)c1ccc(Br)cn1	100*	0	7	99*	0	0
O=C(NCCCCc1ccccc1)C12CN(Cc3ccccc3)CC1C(c1cccc([N+](=O)[O-])c1)=NO2 (centres undefined)	17	0.9	11	13	10	0.8
O=C(CSc1nnc(Cn2nnc(-c3ccccc3)n2)n1-c1ccccc1)Nc1ccccc1	21	0.7	0	29	-4	0.8
CC(=O)Nc1cc(C(F)(F)F)ccc1N1CCOCC1	-1	1.1	-1	-6	-3	1
O=C(CSc1nnnn1C1CCCCC1)NCCc1ccccc1	9	0.9	-2	15	-4	0.9
CCOC(=O)Cc1c(C)c2ccc(N(CC)CC)cc2oc1=O	3	2.1*	1	-112	-9	1
Cc1nc2ccc(NC(=O)c3ccc(S(=O)(=O)N4CCOCC4)cc3)cc2s1	-8	1	6	4	-1	1.1
COc1ccc(CN(C(=O)c2ccco2)c2ccc(Br)cc2)cc1OC	80*	0.1	-11	89*	-2	0.2
O=S(=O)(Nc1ncn[nH]1)c1ccc2ccccc2c1	-12	1	-5	-4	0	1.1
N#Cc1c(NC(=O)CSc2nnc(-c3ccccc3)o2)sc2c1CCCC2	17	0.6	-9	39	-3	0.8
O=C(Cn1cc2c(n1)CCCCC2)NCc1ccccn1	39	1.2	-4	-16	1	0.6
SMILES	CYP2C19 inhib	CYP2C9 act	Mac1 fbg inh	CYP2C9 inhib	CD11b adhes enh	CYP2C19 act
COc1ccc(OC)c(N(CC(=O)Nc2ccc3c(c2)OCCO3)S(C)(=O)=O)c1	64*	0.2	-4	76*	-3	0.4
Cc1nc2ccccc2n1CC(=O)N/N=C\c1ccccn1	-10	1	-3	-2	2	1.1
Cc1occc1-c1nnc(SCC(=O)c2ccc(F)cc2)o1	84*	0.7	-22	32	6	0.2
COc1ccc(N(CC(=O)NCc2ccco2)S(=O)(=O)c2ccc(OC)c(OC)c2)cc1	100*	0.5	6	45	3	0
CCOC(=O)N1CCN(C(=O)c2ccc(CS(=O)(=O)c3c(Cl)cccc3Cl)o2)CC1	-5	1	20	2	2	1
CC(=O)Nc1ccc(NC(=O)COC(=O)Cc2cccs2)cc1	11	0.9	-39	10	-2	0.9
O=C(Nc1ccc(O)cc1)C1CCCN1S(=O)(=O)c1ccc(F)cc1 (centres undefined)	3	1.6	-2	-61	-4	1
CCOC(=O)N1CCC(NC(=O)C2CCN(C(=O)N3CCOc4ccccc43)CC2)CC1	10	1	4	-2	-3	0.9
CCOC(=O)c1c(C)nc2c(c(SC)nn2-c2ccccc2)c1N	24	1.2	20	-16	1	0.8
O=C(/C=C/c1ccc(Cl)cc1)c1cccnc1	94*	0.5	-24	52*	0	0.1
CC(=O)NCCc1nc2ccccc2n1Cc1ccc(C)cc1	69*	0.6	-6	42	2	0.3
Cc1ccc(-c2nn(Cc3ccccc3)cc2/C=C/C(=O)O)cc1C	76*	0.5	-23	45	-4	0.2
Cc1ccc(/C=C(/C#N)c2nc(CCN3C(=O)c4ccccc4C3=O)cs2)cc1	53*	0.5	·	51*	·	0.5
Cc1cccc(N2CCN(C(=O)C(C)n3nc(C)n4c(cc5occc54)c3=O)CC2)c1C (centres undefined)	9	0.3	16	68*	-4	0.9
CSc1nccn1CC(=O)Nc1ccc(F)cc1	63*	0.9	·	7	·	0.4
Cc1cc(C)n(-c2cc(-c3ccccc3)nc(C)n2)n1	22	0.8	4	22	3	0.8
COc1cc2c(cc1OC)C(C)N(C(=O)CCN1C(=O)C3C4C=CC(C4)C3C1=O)CC2 (centres undefined)	-4	1	38	-2	-2	1
CCOC(=O)c1cnc2c(C)cccc2c1NCCc1ccc(OC)c(OC)c1	97*	0.1	4	90*	-2	0
CCN(CC)C(=O)CN(C)S(=O)(=O)c1cccc2nsnc12	-8	1.1	6	-11	0	1.1
Cc1ccsc1C(C(=O)NC1CCCCC1)N(C(=O)c1csnn1)C1CC1 (centres undefined)	64*	0.9	-1	12	-2	0.4
CN(C)CCNC(=O)COc1cccc(Cl)c1	72*	0.4	5	56*	1	0.3
CCN(C1CCCCC1)S(=O)(=O)c1ccc(S(=O)(=O)NCc2ccncc2)cc1	84*	0	·	100*	·	0.2
O=C(O)c1ccc2c(c1)C(=O)N(c1cc(C(=O)O)ccc1Br)C2=O	9	0.9	-19	8	-2	0.9
CC(C)CC(NC(=O)OC(C)(C)C)C(=O)NC(C(=O)N1CCCC1C(N)=O)C(C)C (centres undefined)	-10	1.1	-44	-12	-2	1.1
